The record followed here is PubChem BioAssay (EPA / NIEHS).

SMILES strings stand for the structures. Several values for one entry are separate records, joined by “and”; a condition that tells them apart may be missing. Equal entries are not always repeated. Activity calls are given as the source filed them. How the source made its calls: active means hit-call score of the fitted dose curve at least 0.9, where 1 is the maximum; inactive means score below 0.9.

Sequence of Tumor necrosis factor (Homo sapiens) (P01375 whole entry, looked up): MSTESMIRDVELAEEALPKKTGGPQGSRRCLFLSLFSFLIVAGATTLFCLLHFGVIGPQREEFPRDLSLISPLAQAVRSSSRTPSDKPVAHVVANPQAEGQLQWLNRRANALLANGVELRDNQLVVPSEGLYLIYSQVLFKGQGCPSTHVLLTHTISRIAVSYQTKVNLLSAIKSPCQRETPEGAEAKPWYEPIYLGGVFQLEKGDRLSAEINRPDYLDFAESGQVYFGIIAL

Read-out in the test: Tumor necrosis factor (Homo sapiens) (UniProt P01375)
Put plainly: BSK_BT_xTNFa: BioMAP Diversity Plus: BT Assay for Tumor necrosis factor alpha (TNF-alpha) Biomarker Activity (AID 2284230). The settings on record: primary human B cells with PBMC. The method, then: BSK_BT is a cell-based, multiplexed-readout assay that uses B cell and peripheral blood mononuclear cells, a human vascular primary cell co-culture, with measurements taken at 24 hours after chemical dosing in a microplate: 96-well plate.BSK_BT_xTNFa is an assay component of the BSK_BT assay. It measures secreted TNF-alpha related to regulation of gene expression using LumineX xMAP technology.Data from the assay component BSK_BT_xTNFa was analyzed at the endpoint, BSK_BT_xTNFa, in the positive analysis fitting direction relative to DMSO as the negative control and baseline of activity. Using a type of cytokine quantitation reporter, gain or loss-of-signal activity can be used to understand protein changes. To generalize the intended target to other relatable targets, this assay endpoint is annotated to the 'cytokine' intended target family, where the subfamily is 'inflammatory factor'.
The levels of cell surface (or secreted, indicated by the prefix "s") biomarker endpoints were measured by ELISA. Overt cytotoxicity to cells in confluent adherent cultures (all systems other than the BT system) was assessed by measuring total protein levels using sulforhodamine B (SRB) staining in parallel cultures at the time of biomarker measurements, indicated as SRB endpoints. For proliferation assays for adherent cell types, individual cell types are cultured at sub-confluence and relative cell numbers quantified by SRB staining at time points optimized for each system (48 h: 3C and CASM3C systems; 72 h: BT and HDF3CGF systems; 96 h: SAg system). SRB was performed by staining cells with 0.1% SRB after fixation with 10% TCA and reading wells at 560 nm.Viability and proliferation of PBMC (T cells) was quantified by Alamar Blue reduction for the SAg and BT systems. For PBMC viability (referred to as PBMC Cytotoxicity within the assay endpoint names), cells were plated (75,000/well in a 96-well plate) and then chemical samples added for 1 h before addition of activators, SEB and TSST-1 (20 ng/mL final concentration each). Cells were incubated for 90 h. Then, Alamar Blue (20 uL/well) (Invitrogen, Cat DAL1100) was added for 6 h, and the plates were read with a fluorescence microplate reader at 546/580 nm (excitation/emission). For PBMC proliferation, cells were plated and activated as above but incubated for only 16 h prior to addition of Alamar Blue. Plates were read after 6 h.
With `Oc1cccc2ccccc12`, the result was inactive.
On the same count and under the same terms, under `CC(C)CC(=O)CC(C)CC(C)C` (stereo not given) stands “inactive”.
The same measure, in the same setting: under `CN(C)CCC(c1ccc(Cl)cc1)c1ccccn1` (stereo not given) stands “inactive”.
Usually AC50 stands for the concentration at which the activity in the assay is half-maximal. As for `CCCCCCCCCCCCCCCCCC[N+](C)(C)C`, the AC50 is 2.62 µM (active).
With `OC(C(F)(F)F)(C(F)(F)F)C(O)(C(F)(F)F)C(F)(F)F`, the AC50 is 41.9 µM (active) and 40.2 µM (active).
With `CCCCCCC(O)CCCCCCCCCCC(=O)OC` (stereo not given), the result was inactive.
Regarding `CC[N+](CC)(CC(=O)Nc1c(C)cccc1C)Cc1ccccc1`, the result was inactive.
On the same count and under the same terms, the result for `Cc1cccnc1` reads “inactive”; that for `CCCCCCCCCCC1CO1` (stereo not given), “inactive”; that for `COC(=O)/C=C\C(=O)OC`, “inactive”.
The same measure, in the same setting: under `O=C(C(=O)c1ccccc1)c1ccccc1` stands “inactive”; under `CCCCCCCCCC/C=C/C1CC(=O)OC1=O` (stereo not given), “inactive”.
Turning to `CN(C)c1ccc(C(c2ccccc2)c2ccc(N(C)C)cc2)cc1`, the half-maximal activity concentration (AC50) is 33.1 µM (active).
As for `Sc1nc2ccccc2s1`, the result was inactive.
For the compound `Cc1cc(-n2nc3ccc(Cl)cc3n2)c(O)c(C(C)(C)C)c1`, the result was inactive.
